Laboratory results: PubChem BioAssay (Tox21)
Inconclusive results are not listed. Entries that show only a call come without a potency. Activity calls are given as the source filed them. Calls come from the whole dose curve; as a rule, active = well fitted curve in the direction sought with a large enough effect in the repeat runs; inconclusive = weak or mixed curves; inactive = no such curve, though single readings can be large; an effect the other way counts as inactive or inconclusive.

assay: Human pregnane X receptor (PXR) small molecule agonists, qHTS cell viability counter screen (AID 1346977); settings: PXR-Luc HepG2 viability, CellTiter-Fluor, 24 h; series mostly up to 92.4 µM; note: nearly all actives have a fitted effect of over 50% in size; note: potency is the fitted concentration of half-maximal effect
Procedure, shortened: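 In each well, the PXR reporter HepG2 line was checked for viability: CellTiter-Fluor reagent added 23hr post-dosing, fluorescence read after 1hr incubation at 37C.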

SMILES | Potency
O=c1[nH]c2ccccc2n1CCCN1CCN(C(c2ccccc2)c2ccccc2)CC1 | 33.5 µM (active)
O=C(Nc1ccc2c(O)c(N=Nc3ccc(N=Nc4ccc(S(=O)(=O)O)cc4)cc3)c(S(=O)(=O)O)cc2c1)c1ccccc1 | 8.63 µM (active)
CC1(C)[C@@H](O)CC[C@]2(C)[C@H]3C(=O)C=C4[C@@H]5C[C@@](C)(C(=O)O)CC[C@]5(C)CC[C@@]4(C)[C@]3(C)CC[C@@H]12 | inactive
CCC(CC)(CC(=O)Nc1cccc(/C=C/c2nc(C3CCC3)cs2)c1)C(=O)O | inactive
CN1CCC[C@@H]1CCO[C@](C)(c1ccccc1)c1ccc(Cl)cc1 | 21.1 µM (active)
Nc1cc(Cl)c(O)c(Cl)c1 | inactive
OCCN1CCN(CCCN2c3ccccc3Sc3ccc(C(F)(F)F)cc32)CC1 | 33.5 µM (active)
CN1CCN(Cc2cc(-c3ccc4[nH]c(=O)oc4c3)co2)[C@@H](c2ccc(F)cc2)C1 | 46.7 µM (active)
O=C(c1ccc(O)c(O)c1)c1ccc(O)cc1O | 50.1 µM (active)
CCOC(=O)c1ccc(C2CCC(NC[C@H](O)COc3ccc(O)c(NS(C)(=O)=O)c3)CC2)cc1 (some centres undefined) | 56.4 µM (active)
Cc1cc(C(C#N)c2ccc(Cl)cc2)c(Cl)cc1NC(=O)c1cc(I)cc(I)c1O (centres undefined) | 16.8 µM (active)
CC(C)=CCNc1ncnc2c1ncn2[C@@H]1O[C@H](CO)[C@@H](O)[C@H]1O | 13.3 µM (active)
O=C(O)c1cc(N=Nc2ccc([N+](=O)[O-])cc2)ccc1O | 53.5 µM (active)
CC(C(=O)O)c1ccc2c(c1)[nH]c1ccc(Cl)cc12 (centres undefined) | inactive
CCCCN(CCCC)CC(O)c1cc(Cl)cc2c1-c1ccc(Cl)cc1/C2=C/c1ccc(Cl)cc1 (centres undefined) | 29.8 µM (active)

assay: Caspase-3/7 induction in HepG2 cells by small molecules, qHTS assay (AID 1346978); settings: HepG2 caspase-3/7 activation, Caspase-Glo luminescence, 17 h; series mostly up to 92.4 µM; note: nearly all actives have a fitted effect of over 15% in size
Procedure, shortened: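 Wild-type HepG2 cells (2,000/well) were settled 5 h at 37 C, 5% CO2, then exposed to compounds in DMSO for 17 h. Caspase-3/7 activity was read by luminescence 30 min after adding Caspase-Glo 3/7 reagent at room temperature.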

SMILES | Potency
O=S(=O)(O)c1ccccc1/C=C/c1ccc(-c2ccc(/C=C/c3ccccc3S(=O)(=O)O)cc2)cc1 | inactive
O=C1CCc2cc(OCCCCc3nnnn3C3CCCCC3)ccc2N1 | inactive
Cc1cc(-c2ccc(N=Nc3cc(S(=O)(=O)O)c4ccccc4c3N)c(C)c2)ccc1N=Nc1cc(S(=O)(=O)O)c2ccccc2c1N | inactive
C#C[C@]1(OC(C)=O)CC[C@H]2[C@@H]3CCC4=C[C@@H](OC(C)=O)CC[C@@H]4[C@H]3CC[C@@]21C | inactive
CCN1C(=O)c2ccccc2C1Nc1ccc(OCCN2CCCCC2)cc1 (centres undefined) | inactive
Cc1ccc(O)c(O)c1 | inactive
CCc1oc2ccccc2c1C(=O)c1cc(I)c(O)c(I)c1 | inactive
C=CCn1c(=O)n(CC=C)c(=O)n(CC=C)c1=O | inactive
Cc1ccc(O)c(N)c1 | inactive
CNC(=O)c1ccccc1Sc1ccc2c(/C=C/c3ccccn3)n[nH]c2c1 | inactive
CN1CCCCC1CCN1c2ccccc2Sc2ccc(S(C)=O)cc21 (centres undefined) | inactive
C#C[C@]1(OC(C)=O)CC[C@H]2[C@@H]3CCC4=C/C(=N/O)CC[C@@H]4[C@H]3CC[C@@]21CC | inactive
Cc1cc(C)c(/C=C2\C(=O)Nc3ccccc32)[nH]1 | inactive
O=c1c(O)c(-c2ccc(O)cc2O)oc2cc(O)cc(O)c12 | inactive
O=C(/C=C/c1ccc(O)c(O)c1)O[C@@H](C(=O)O)[C@@H](OC(=O)/C=C/c1ccc(O)c(O)c1)C(=O)O | inactive
CCO[C@@H]1O[C@H](C(COCc2ccccc2)OCc2ccccc2)[C@H](OCc2ccccc2)[C@H]1O (some centres undefined) | inactive
OC12N=C(c3ccccc3)SC1Cc1cc(Cl)ccc12 (centres undefined) | inactive
COC(=O)C1=C(C)NC(C)=C(C(=O)OCCN2CCN(C(c3ccccc3)c3ccccc3)CC2)C1c1cccc([N+](=O)[O-])c1 (centres undefined) | inactive
Cc1cc(C(C)(C)C)cc(C)c1CC1=NCCN1 | inactive
